Compound activity as filed in PubChem BioAssay.
Neddyl block = inhibitors of cullin neddylation, primary screen, biochemical, TR-FRET, uHTS, NAE and Ubc12 | NEDD8-conjugating enzyme Ubc12 (Homo sapiens) + NEDD8-activating enzyme E1 regulatory … | inhibition, % at 25 µM | 360,000 compounds, 0.58% hits; in the data active means inhibition above about 36%
PKA-R1A act = activators of PKA-R1A holoenzyme, primary screen, biochemical, fluorescence polarization, Cy5-IP20, bovine R1A, mouse PKAc. cAMP-dependent protein kinase type I-alpha regulatory subunit (Bos taurus) + …. PKA-R1A dissociation; scaled: DMSO 0%, 113 µM cGMP 100%. activation, % at 11.4 µM. 340,000 compounds, 0.083% hits. AID 504707, 2011;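 active means percent activation above the mean of all tested compounds plus 3 SD, cut at about 19% in these data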;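 further: higher means more PKAc released from R1A so a rise in polarization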
PKA-R2B activ = activators of PKA-R2B holoenzyme, primary screen, biochemical, fluorescence polarization, Cy5-IP20, human; PKA-R2B holoenzyme dissociation; R2B truncated from residue 108, S112A mutant; 0% DMSO only, 100% 113 µM cGMP; activation, % at 11.4 µM; 340,000 compounds, 0.079% hits; cAMP-dependent protein kinase catalytic subunit beta (Homo sapiens) + cAMP-dependent …;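 active means activation above a cutoff set at the mean over all compounds plus 3 SD, cut at about 18% in these data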;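 further: higher means more holoenzyme dissociation and a rise in polarization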
Target sequence (P31323 whole entry, looked up, other chains not shown, the tested form may be a part): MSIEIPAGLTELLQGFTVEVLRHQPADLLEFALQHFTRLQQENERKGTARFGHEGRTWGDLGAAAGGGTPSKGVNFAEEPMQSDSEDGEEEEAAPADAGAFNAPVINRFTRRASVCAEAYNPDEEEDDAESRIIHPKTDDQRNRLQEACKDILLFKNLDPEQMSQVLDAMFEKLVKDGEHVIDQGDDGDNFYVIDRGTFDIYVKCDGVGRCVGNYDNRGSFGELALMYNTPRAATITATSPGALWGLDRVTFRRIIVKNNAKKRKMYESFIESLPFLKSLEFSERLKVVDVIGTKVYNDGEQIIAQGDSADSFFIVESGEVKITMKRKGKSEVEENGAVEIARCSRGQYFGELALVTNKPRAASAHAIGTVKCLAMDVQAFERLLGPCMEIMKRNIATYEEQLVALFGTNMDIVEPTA
Rpn11 inh = Rpn11 (PSMD14) deubiquitinase inhibitors, primary screen, biochemical, fluorescence polarization, uHTS. 360,000 compounds, 0.59% hits. 26S proteasome non-ATPase regulatory subunit 14 (Homo sapiens), O00487. human 26S proteasome, Ub4-pepOG fluorescence polarization; 20S core pre-blocked with epoxomicin. calls only at 20 µM;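 active means inhibition at 20 µM, scaled to each plate's controls, above about 33%, limit read from the data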
Neddyl conf = blockade of NEDD8 conjugation to cullin – biochemical, TR-FRET, single concentration, confirmation; shares compounds with Neddyl block; TR-FRET cullin neddylation biochemical assay; calls only at 25 µM; 1,800 compounds, 13% hits; AID 652217, 2013; in the data active means inhibition above about 40%;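 further: neddylation substrate is the cullin 1 ring ligase complex with SKP2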
A number is an active result; i = inactive; nt = no result shown; + = active, no number. Most compounds without a hit are left out; they make up all but 1.3% or so of the library.

SMILES	Neddyl block	PKA-R1A act	PKA-R2B activ	Rpn11 inh	Neddyl conf
COCc1cc(C)nc(NC2CC(C)(C)NC(C)(C)C2)c1C#N	41	i	i	i	+
CCOc1ccc(C2=Nc3ccccc3C(c3ccc(N4CCOCC4)cc3)=NN2)cc1	40	i	i	i	i
NS(=O)(=O)c1ccc(CCNC(=O)COC(=O)C2COc3ccccc3O2)cc1 (stereo not drawn)	i	i	i	i	nt
CC(=O)NC(C)(c1ccccc1)c1nc(-c2cc(F)cc(F)c2)cs1 (stereo not drawn)	i	nt	nt	i	nt
Cc1c(Cl)cccc1NC(=O)CCN1C(=O)C2CC=CCC2C1=O (stereo not drawn)	i	i	i	i	nt
Cc1ccc(C(=O)Nc2ccc3c(c2)CCC3)o1	i	i	i	i	nt
CCOc1ccc(N2CC(C(=O)NCCc3c[nH]c4ccc(OC)cc34)CC2=O)cc1 (stereo not drawn)	i	i	i	i	nt
COc1ccc(C2NC3=C(CCC3)C3(C#N)C(OC)(OC)N=C(N)C23C#N)cc1 (stereo not drawn)	39	i	i	i	i
CC(C)c1ccc(C(=O)N2CCCCC2c2cc(C(=O)NCc3cccnc3)no2)cc1 (stereo not drawn)	i	nt	nt	i	nt
Cc1cc(NS(=O)(=O)c2ccc(NC(=O)c3cc4c(=O)n5ccccc5nc4s3)cc2)nc(C)n1	66	i	i	i	+
O=C(c1ccc(N2CCOCC2)cc1[N+](=O)[O-])N1CCOCC1	i	nt	nt	i	nt
O=C(Nc1ccc2nsnc2c1)C1CC1	56	i	i	i	+
CC1=NN(c2nc(-c3ccc(F)cc3)cs2)C(=O)C1	i	i	i	i	nt
Cc1ccc(NC(=O)c2cccc(C(F)(F)F)c2)cc1NC(=O)c1[nH]cnc1C(N)=O	i	i	i	i	nt
N=c1c(C(=O)NC2CCCC2)cc2c(=O)n3ccccc3nc2n1Cc1ccccc1	nt	i	i	i	nt
Cc1c(OC(C)C(=O)NCC2CCC(C(=O)O)CC2)ccc2c3c(c(=O)oc12)CCCC3 (stereo not drawn)	55	i	i	i	i
COc1ccc(CC(=O)N/N=C\c2cc(Br)c(O)c(Br)c2)cc1	45	i	i	i	+
Cc1ccc(C(=O)N/C(=C/c2ccc(-c3ccc(Br)cc3)o2)C(=O)NC2CCS(=O)(=O)C2)cc1 (stereo not drawn)	48	i	i	i	i
COc1c(Cl)cccc1-c1cn2ccc(C)cc2n1	44	i	i	i	i
Cc1nc2ccccc2c(=O)n1CCCN1CCOCC1	43	i	i	i	i
Cc1ccccc1NC(=O)/C=C/c1ccc([N+](=O)[O-])s1	44	i	i	i	nt
CCC1CCCCN1C(=O)c1cc2c(=O)n3cccc(C)c3nc2s1 (stereo not drawn)	56	i	i	i	i
CC(=O)c1cccc(Nc2nc3ccccc3n3cnnc23)c1	i	i	i	i	nt
Nc1nccc(/C=C/c2ccc(Cl)cc2)n1	37	i	i	i	i
COc1ccccc1OCC(=O)/C=C1/N(C)c2ccccc2C1(C)C	46	i	i	i	i
SMILES	Neddyl block	PKA-R1A act	PKA-R2B activ	Rpn11 inh	Neddyl conf
O=C(CSC(=S)N1CCCC1)c1ccccc1	i	i	i	i	nt
Cc1csc(NC(=O)CSCC(=O)O)c1-c1nc2ccccc2s1	44	i	i	i	nt
COc1ccc2cc(C(=O)Nc3ccc(O)cc3)sc(=O)c2c1OC	i	i	i	i	nt
Cc1cc(N)c2cc(NC(=O)/C=C/c3ccccc3Cl)ccc2n1	42	i	i	+	nt
Cc1cc(C)cc(NC(=O)/C=C/c2ccc([N+](=O)[O-])s2)c1	i	i	i	i	nt
COc1ccc(S(=O)(=O)N2CCN(C(=O)N3CCOCC3)C2C)cc1 (stereo not drawn)	i	i	i	i	nt
CCOC(=O)C1CCCN(Cc2ccc(OC)c(OCc3ccccc3)c2)C1 (stereo not drawn)	i	i	i	i	nt
Cc1ccc2[nH]c3c(=O)n(N)c(C)nc3c2c1	41	nt	nt	i	+
COc1ccc2[nH]c3c(c2c1)CCNC3=O	nt	i	i	i	nt
Cc1ccn2cc(-c3cccc(NS(C)(=O)=O)c3)nc2c1	44	i	i	i	i
Cc1[nH]c2ccc(C(=O)OC(C)C(=O)N(C)C3CCCCC3)cc2c1C (stereo not drawn)	i	i	i	i	nt
CCCN(S(=O)(=O)c1ccccc1F)S(=O)(=O)c1ccccc1Br	i	i	i	i	nt
CC(O)CNc1ccc(-c2n[nH]c(=O)c3ccccc23)cc1[N+](=O)[O-] (stereo not drawn)	i	i	i	i	nt
CC(=O)N1CCN(Cc2cc(=O)oc3cc(C)cc(C)c23)CC1	i	nt	nt	i	nt
CCN(CC)C(=O)COc1c(-c2ccco2)oc2ccccc2c1=O	i	i	i	i	nt
CCSC1=C(C#N)C(CC(C)C)C2=C(CCCC2=O)N1 (stereo not drawn)	38	nt	nt	i	i
COc1cccc2[nH]c3ccccc3c(=O)c12	nt	i	i	i	nt
Cc1ccc(-c2cc(C(=O)NCCCN3CCOCC3)c3ccccc3n2)cc1	53	i	i	i	nt
COc1cccc2cc(C(=O)C3=C(O)C(=O)N(c4cc(C)on4)C3c3cccs3)oc12 (stereo not drawn)	i	i	i	i	nt
CCCc1nc2sc3c(c2c(=O)[nH]1)CCCC3	i	i	i	i	nt
COc1ccc(NC(=O)C2(C)Cc3c(-c4ccc(N(C)C)cc4)ccnc3O2)cn1 (stereo not drawn)	nt	nt	nt	i	nt
Cc1cc2nc(C)c(=O)n(C)c2cc1C	47	i	i	i	i
Cc1cc(C)cc(OCC(=O)NNC(=O)CC(C)c2ccccc2)c1 (stereo not drawn)	i	i	i	i	nt
CC1CCc2nc(/C(C#N)=C/c3ccncc3)sc2C1 (stereo not drawn)	nt	i	i	i	nt
Cc1c(OC(C)C(=O)NCc2ccccn2)ccc2c3c(c(=O)oc12)CCC3 (stereo not drawn)	54	i	i	i	+
SMILES	Neddyl block	PKA-R1A act	PKA-R2B activ	Rpn11 inh	Neddyl conf
COCCN1C=C(C(=O)OC)C(c2ccc3c(c2)OCO3)C(C(=O)OC)=C1	50	i	i	i	+
O=C1CN(C(=O)CNCc2ccccc2)c2ccccc2N1	i	i	i	i	nt
CN1/C(=C\C=N\NC(=O)c2cccnc2)C(C)(C)c2ccccc21	i	i	i	i	nt
CSc1ccc(/C=N/n2nnnc2N)cc1	44	i	i	i	+
Cc1nc2c(C(=O)N3CCN(c4ccccn4)CC3)cnn2c(C)c1Cc1cccc(Cl)c1	45	i	i	i	i
CCCc1ccc(S(=O)(=O)N2CCN(C(=O)CN3C(=O)NC(C)(C4CC4)C3=O)CC2)cc1 (stereo not drawn)	i	i	i	i	nt
COc1cc(/C=N/NC(=O)CCOc2ccccc2C)cc(Br)c1O	43	i	i	i	+
